# What was measured:
# Assay in all cases: SPOT peptide array binding signal intensity (averaged, normalized) (arbitrary units (background-subtracted, floor 0; scale differs between SH3 domains)); higher = stronger binding of the SH3 domain to the peptide
# AgAbp1 = target: AgAbp1
# How it was run: (§1)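 To measure binding, SH3 domains from four yeast species were fused to GST, expressed in E. coli BL21(DE3) and purified on glutathione Sepharose. Each domain was incubated at 10 μg/ml overnight at 4°C on cellulose membranes with synthetic 15-mer peptides whose cysteines were replaced by serines. Anti-GST antibody, an HRP anti-mouse secondary and luminol were used for detection, and images were quantified with Genespotter. Reported binding signal is normalized, background-subtracted spot intensity averaged over replicates, in arbitrary units that differ between domains.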
# AgBbc1 = target: AgBbc1
# How it was run: as §1
# AgBem1-D1 = target: AgBem1-D1
# How it was run: as §1
# AgBzz1-D1 = target: AgBzz1-D1
# How it was run: as §1
# AgBzz1-D2 = target: AgBzz1-D2
# How it was run: as §1
# AgCyk3 = target: AgCyk3
# How it was run: as §1
# AgFus1 = target: AgFus1
# How it was run: as §1
# AgHof1 = target: AgHof1
# How it was run: as §1
# AgHse1 = target: AgHse1
# How it was run: as §1
# AgLsb1 = target: AgLsb1
# How it was run: as §1
# AgLsb4 = target: AgLsb4
# How it was run: as §1
# AgMyo5 = target: AgMyo5
# How it was run: as §1
# AgNbp2 = target: AgNbp2
# How it was run: as §1
# AgRvs167 = target: AgRvs167
# How it was run: as §1
# AgSho1 = target: AgSho1
# How it was run: as §1
# AgSla1-D1-D2 = target: AgSla1-D1-D2
# How it was run: as §1
# AgSla1-D3 = target: AgSla1-D3
# How it was run: as §1
# CaAbp1-D1 = target: CaAbp1-D1
# How it was run: as §1
# CaAbp1-D2 = target: CaAbp1-D2
# How it was run: as §1
# CaBbc1 = target: CaBbc1
# How it was run: as §1
# CaBem1-D1 = target: CaBem1-D1
# How it was run: as §1
# CaBzz1-D1 = target: CaBzz1-D1
# How it was run: as §1
# CaBzz1-D2 = target: CaBzz1-D2
# How it was run: as §1
# CaCyk3 = target: CaCyk3
# How it was run: as §1
# CaFus1 = target: CaFus1
# How it was run: as §1
# CaHof1 = target: CaHof1
# How it was run: as §1
# CaHse1 = target: CaHse1
# How it was run: as §1
# CaLsb1 = target: CaLsb1
# How it was run: as §1
# CaLsb4 = target: CaLsb4
# How it was run: as §1
# CaMyo5 = target: CaMyo5
# How it was run: as §1
# CaNbp2 = target: CaNbp2
# How it was run: as §1
# CaRvs167 = target: CaRvs167
# How it was run: as §1
# CaRvs167-3 = target: CaRvs167-3
# How it was run: as §1
# CaSho1 = target: CaSho1
# How it was run: as §1
# CaSla1-D1-D2 = target: CaSla1-D1-D2
# How it was run: as §1
# CaSla1-D3 = target: CaSla1-D3
# How it was run: as §1
# ScAbp1 = target: ScAbp1
# How it was run: as §1
# ScBbc1 = target: ScBbc1
# How it was run: as §1
# ScBem1-D1 = target: ScBem1-D1
# How it was run: as §1
# ScBzz1-D1 = target: ScBzz1-D1
# How it was run: as §1
# ScBzz1-D2 = target: ScBzz1-D2
# How it was run: as §1
# ScCyk3 = target: ScCyk3
# How it was run: as §1
# ScFus1 = target: ScFus1
# How it was run: as §1
# ScHof1 = target: ScHof1
# How it was run: as §1
# ScHse1 = target: ScHse1
# How it was run: as §1
# ScLsb1 = target: ScLsb1
# How it was run: as §1
# ScLsb2 = target: ScLsb2
# How it was run: as §1
# ScLsb3 = target: ScLsb3
# How it was run: as §1
# ScLsb4 = target: ScLsb4
# How it was run: as §1
# ScMyo3 = target: ScMyo3
# How it was run: as §1
# ScMyo5 = target: ScMyo5
# How it was run: as §1
# ScNbp2 = target: ScNbp2
# How it was run: as §1
# ScPex13 = target: ScPex13
# How it was run: as §1
# ScRvs167 = target: ScRvs167
# How it was run: as §1
# ScSho1 = target: ScSho1
# How it was run: as §1
# ScSla1-D1-D2 = target: ScSla1-D1-D2
# How it was run: as §1
# ScSla1-D3 = target: ScSla1-D3
# How it was run: as §1
# SpAbp1-D1 = target: SpAbp1-D1
# How it was run: as §1
# SpBbc1 = target: SpBbc1
# How it was run: as §1
# SpBzz1-D1 = target: SpBzz1-D1
# How it was run: as §1
# SpBzz1-D2 = target: SpBzz1-D2
# How it was run: as §1
# SpCyk3 = target: SpCyk3
# How it was run: as §1
# SpHof1 = target: SpHof1
# How it was run: as §1
# SpHof1-2 = target: SpHof1-2
# How it was run: as §1
# SpHof1-3 = target: SpHof1-3
# How it was run: as §1
# SpHse1 = target: SpHse1
# How it was run: as §1
# SpLsb1 = target: SpLsb1
# How it was run: as §1
# SpLsb4 = target: SpLsb4
# How it was run: as §1
# SpMyo1 = target: SpMyo1
# How it was run: as §1
# SpNbp2 = target: SpNbp2
# How it was run: as §1
# SpPex13 = target: SpPex13
# How it was run: as §1
# SpRvs167 = target: SpRvs167
# How it was run: as §1
# SpSla1-D1-D2 = target: SpSla1-D1-D2
# How it was run: as §1
# SpSla1-D3 = target: SpSla1-D3
# How it was run: as §1
binder,measurement,setting,value
SRYRRPLTLLLLKPF,SPOT peptide array binding signal intensity,AgAbp1,16
same,SPOT peptide array binding signal intensity,AgBbc1,6
same,SPOT peptide array binding signal intensity,AgBem1-D1,0.5
same,SPOT peptide array binding signal intensity,AgBzz1-D1,23
same,SPOT peptide array binding signal intensity,AgBzz1-D2,17
same,SPOT peptide array binding signal intensity,AgCyk3,1
same,SPOT peptide array binding signal intensity,AgFus1,965
same,SPOT peptide array binding signal intensity,AgHof1,13.8
same,SPOT peptide array binding signal intensity,AgHse1,1270
same,SPOT peptide array binding signal intensity,AgLsb1,≤ 0
same,SPOT peptide array binding signal intensity,AgLsb4,270
same,SPOT peptide array binding signal intensity,AgMyo5,0.5
same,SPOT peptide array binding signal intensity,AgNbp2,97.5
same,SPOT peptide array binding signal intensity,AgRvs167,5.17
same,SPOT peptide array binding signal intensity,AgSho1,334
same,SPOT peptide array binding signal intensity,AgSla1-D1-D2,40
same,SPOT peptide array binding signal intensity,AgSla1-D3,4
same,SPOT peptide array binding signal intensity,CaAbp1-D1,155
same,SPOT peptide array binding signal intensity,CaAbp1-D2,128
same,SPOT peptide array binding signal intensity,CaBbc1,38
same,SPOT peptide array binding signal intensity,CaBem1-D1,8.5
same,SPOT peptide array binding signal intensity,CaBzz1-D1,26.5
same,SPOT peptide array binding signal intensity,CaBzz1-D2,14.2
same,SPOT peptide array binding signal intensity,CaCyk3,9
same,SPOT peptide array binding signal intensity,CaFus1,1410
same,SPOT peptide array binding signal intensity,CaHof1,0.5
same,SPOT peptide array binding signal intensity,CaHse1,80.8
same,SPOT peptide array binding signal intensity,CaLsb1,2.5
same,SPOT peptide array binding signal intensity,CaLsb4,37
same,SPOT peptide array binding signal intensity,CaMyo5,≤ 0
same,SPOT peptide array binding signal intensity,CaNbp2,870
same,SPOT peptide array binding signal intensity,CaRvs167,66.8
same,SPOT peptide array binding signal intensity,CaRvs167-3,141
same,SPOT peptide array binding signal intensity,CaSho1,493
same,SPOT peptide array binding signal intensity,CaSla1-D1-D2,≤ 0
same,SPOT peptide array binding signal intensity,CaSla1-D3,39.2
same,SPOT peptide array binding signal intensity,ScAbp1,83
same,SPOT peptide array binding signal intensity,ScBbc1,2.5
same,SPOT peptide array binding signal intensity,ScBem1-D1,10
same,SPOT peptide array binding signal intensity,ScBzz1-D1,13
same,SPOT peptide array binding signal intensity,ScBzz1-D2,74.5
same,SPOT peptide array binding signal intensity,ScCyk3,28
same,SPOT peptide array binding signal intensity,ScFus1,546
same,SPOT peptide array binding signal intensity,ScHof1,1
same,SPOT peptide array binding signal intensity,ScHse1,2310
same,SPOT peptide array binding signal intensity,ScLsb1,12.5
same,SPOT peptide array binding signal intensity,ScLsb2,2
same,SPOT peptide array binding signal intensity,ScLsb3,107
same,SPOT peptide array binding signal intensity,ScLsb4,31.5
same,SPOT peptide array binding signal intensity,ScMyo3,0.5
same,SPOT peptide array binding signal intensity,ScMyo5,0.5
same,SPOT peptide array binding signal intensity,ScNbp2,234
same,SPOT peptide array binding signal intensity,ScPex13,1
same,SPOT peptide array binding signal intensity,ScRvs167,11
same,SPOT peptide array binding signal intensity,ScSho1,648
same,SPOT peptide array binding signal intensity,ScSla1-D1-D2,1
same,SPOT peptide array binding signal intensity,ScSla1-D3,8
same,SPOT peptide array binding signal intensity,SpAbp1-D1,199
same,SPOT peptide array binding signal intensity,SpBbc1,6.25
same,SPOT peptide array binding signal intensity,SpBzz1-D1,18
same,SPOT peptide array binding signal intensity,SpBzz1-D2,≤ 0
same,SPOT peptide array binding signal intensity,SpCyk3,4
same,SPOT peptide array binding signal intensity,SpHof1,144
same,SPOT peptide array binding signal intensity,SpHof1-2,21.8
same,SPOT peptide array binding signal intensity,SpHof1-3,686
same,SPOT peptide array binding signal intensity,SpHse1,643
same,SPOT peptide array binding signal intensity,SpLsb1,3
same,SPOT peptide array binding signal intensity,SpLsb4,67
same,SPOT peptide array binding signal intensity,SpMyo1,4.5
same,SPOT peptide array binding signal intensity,SpNbp2,374
same,SPOT peptide array binding signal intensity,SpPex13,11.5
same,SPOT peptide array binding signal intensity,SpRvs167,13.8
same,SPOT peptide array binding signal intensity,SpSla1-D1-D2,5
same,SPOT peptide array binding signal intensity,SpSla1-D3,6.5

# — the supplement of paper PMC4466140
